The values below come from PubChem BioAssay AID588413 (Sanford-Burnham Center for Chemical Genomics, 2011).

Screen size: about 340,000 compounds; about 2,500 (0.74%) were called active.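 How the source made its calls: active means inhibition above about 55% (limit read from the data); inactive means the rest.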 This excerpt belongs to a sample that is enriched for actives.

By inhibition is commonly meant the drop in the measured response relative to a control, in per cent.

This assay can be described thus: blockers of Gli reporter signaling – luciferase luminescence, Sufu-KO-LIGHT cells, uHTS, primary screen (AID 588413).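 Further: 0% = DMSO-treated cells and 100% = wells with medium but no cells.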 The settings on record: Sufu-KO-LIGHT fibroblasts, at 5 µM, hits give high values.
Consider `O=C(OCC(=O)N1CCc2ccccc21)C1CCCN1S(=O)(=O)c1ccc(Cl)cc1` (centres undefined), for which the inhibition is -11.8% (inactive).
Under `C=CC(=O)Nc1ccc(Nc2ccnc(Nc3ccc(N4CCN(C)CC4)cc3)n2)cc1` stands 21.8% (inactive).
The value for `Cc1ccc(SC(=O)COc2ccc(C)c(C)c2)cc1` was -16.4% (inactive).
The value for `Cn1nccc1C(=O)NC1CCCc2c1cnn2-c1ccccc1F` (centres undefined) was 77.6% (active); that for `N#CCC(=O)NC(=O)NCC1CC1` was -8.84% (inactive); that for `N#C/C=C/N1CCN(Cc2ccc3c(c2)OCO3)CC1` was 1.76% (inactive).
Take `CCCCNCCS(=O)(=O)NCc1ccccc1`: the inhibition was -0.46% (inactive).
Under `Cc1ccc(OCCNC(=O)CN2C(=O)NC3(CCCC3)C2=O)cc1` stands -5.27% (inactive); under `O=C(CC(O)(C(F)(F)F)C(F)(F)F)Nc1ccc(Cl)c(Cl)c1`, 78.9% (active).
Turning to `Clc1ccc(C[n+]2cc(-c3ccccc3)n3c2CCC3)cc1`, the inhibition is 49.7% (inactive).
The value for `COc1ccc(OC)c(NC(=O)c2sc3nc(C)cc(C)c3c2N)c1` was -3.47% (inactive).
The value for `Cc1cccc2nc(CSc3nc4[nH]ncc4c(=O)n3-c3cccc(Cl)c3)cc(=O)n12` was 67.7% (active); that for `COCCN(C(=O)COC(=O)Cc1cccc(OC)c1)c1c(N)n(Cc2ccccc2)c(=O)[nH]c1=O` was -12.3% (inactive); that for `CSc1ccccc1NC(=O)Cc1ccc(Br)cc1` was 1.53% (inactive).
The value for `CCn1cc(-c2cc(C(=O)O)on2)c(C)n1` was -4.15% (inactive).
Take `COc1cccc(/C=N/NC(=O)c2[nH]nc3c2CCc2ccccc2-3)c1O`: the inhibition is 81.1% (active).
Under `Cn1c(=O)n(C)c2cc(CNc3ccc(N4CCOCC4)c(C(=O)O)c3)ccc21` stands 5.36% (inactive); under `COCCCNC(=O)Cn1cc(C(=O)C2CC2)c2ccccc21`, 5.8% (inactive); under `O=c1c2cc([N+](=O)[O-])ccc2nc2n1CCC2`, -23.1% (inactive).
The value for `Cc1ccccc1NC(=O)NC1(C(=O)N2CCCC2)CCCCC1` was 44.2% (inactive).
Under `O=C(N/N=C/c1ccccn1)C12CC3CC(CC(C3)C1)C2` stands -2.98% (inactive).
`CN(/N=C/c1ccccc1)C(=S)c1ccccc1`: the inhibition was 2.13% (inactive).
The value for `CCOP1(=O)C=C(C(C)(C)C)OC1c1ccc(F)cc1` (centres undefined) was 8.49% (inactive).
Under `O=C(COc1cccnc1[N+](=O)[O-])Nc1ccc(Cl)cc1F` stands -19.8% (inactive).
Consider `CC(=O)c1cc2c(cc1NC(=O)CN1CCCCCC1)OCO2`, for which the inhibition is -2.2% (inactive).
The value for `COc1ccc(Cc2nnc(N/N=C/c3ccccc3O)[nH]c2=O)cc1OC` was 88.1% (active); that for `CCOC(=O)C1CCCN(C(=O)C2CCN(S(=O)(=O)c3ccc(Cl)c(C(F)(F)F)c3)CC2)C1` (centres undefined) was 3.88% (inactive); that for `CCn1c(NCCc2ccc(OC)c(OC)c2)nc2c1c(=O)n(C)c(=O)n2C` was 11.3% (inactive).
The value for `Cc1ccc(S(=O)(=O)NCCC(=O)NC2CCN(Cc3ccccc3)CC2)cc1` was 3.57% (inactive); that for `Cc1ccc(C(=O)Nc2sc(Cc3ccc4c(c3)OCO4)c(C)c2C(N)=O)cc1` was -1.06% (inactive).
With `O=C1CCCCN1CCCC(=O)N1CCCC(Nc2ccc(F)cc2)C1` (centres undefined), the inhibition was 45.4% (inactive).
The value for `Cc1ccc(NC(=O)c2ccc(CSc3ncnc4nc[nH]c34)cc2)c(C)c1` was -3.19% (inactive); that for `Cn1c(CCN2CCCC2)nc2cc(NS(=O)(=O)c3ccccc3)ccc21` was 12.8% (inactive).
Under `CCOc1ccc(C(=O)Nc2nccs2)cc1[N+](=O)[O-]` stands -24.3% (inactive); under `O=C(OC1CCOC1=O)c1ccc(-c2nc3ccccc3s2)s1` (centres undefined), -21% (inactive); under `CCOC(=O)c1cnc(-n2nc(C)cc2C)nc1NNc1cc(C)nc(-c2ccccc2)n1`, 80% (active).
Under `CCOc1ccc(NC(=O)c2ccc(NC(=O)CN3C(=O)C(=O)N(CC(C)C)C3=O)cc2)cc1` stands -34.9% (inactive); under `NC(=O)C1=C[C@@H](c2ccc3c(c2)OCO3)C[C@@H](OCCCCO)O1`, -4.81% (inactive); under `CC1CCCN(C(=O)Cn2c(=O)oc3ccccc32)C1` (centres undefined), 1.13% (inactive).
Turning to `CC(C)Nc1nnc(SCC(=O)/C=C2\N(C)c3ccccc3C2(C)C)s1`, the inhibition was 2.92% (inactive).
The value for `COc1ccc(CC(=O)NC(C)c2ccc(Cl)c(Cl)c2)cc1S(=O)(=O)N1CCOCC1` (centres undefined) was -4.33% (inactive).
With `COc1ccc(Cn2c(=O)cc(C)[nH]c2=S)cc1`, the inhibition is 8.5% (inactive).
Under `CNC(=S)N1CCN(c2ccccn2)CC1` stands 2.59% (inactive).
The value for `Cc1ccc(S(=O)(=O)c2nc(-c3cccs3)oc2NCc2cccnc2)cc1` was 3.04% (inactive).
As for `CCC(=C/c1sc2ccc3ccccc3c2[n+]1C)/C=C1\Sc2ccc3ccccc3c2N1C`, the inhibition is 64.2% (active).
The value for `O=C(NC1CCc2ccccc21)C12CN(Cc3ccccc3)CC1C(c1cccc([N+](=O)[O-])c1)=NO2` (centres undefined) was 6.88% (inactive); that for `CCN(Cc1cc2cc(C)ccc2[nH]c1=O)S(=O)(=O)c1ccccc1` was 0.68% (inactive).
As for `COc1ccc(C)cc1NC(=S)N1CCOCC1`, the inhibition was 1.61% (inactive).
In the case of `C=CCn1cc(C(=O)NCc2ccc(Cl)cc2)c(=O)c2cc(S(=O)(=O)N(CC)CC)ccc21`, the inhibition was 9.9% (inactive).
The value for `O=C(c1cccs1)N(Cc1cc2ccccc2[nH]c1=O)CC1CCCO1` (centres undefined) was 20.4% (inactive).
The value for `COc1ccc(C(=O)Nc2ccnn2C2CCN(Cc3ccncc3)CC2)cc1` was -4.23% (inactive); that for `CCc1ccc(C2C(C#N)=C(N)N(N3CCOCC3)C3=C2C(=O)CC(C)(C)C3)s1` (centres undefined) was 96.7% (active); that for `CCNCCC(=O)N1c2ccccc2Sc2ccc(NC(=O)OCC)cc21` was 26.4% (inactive).
The value for `Cc1ccc(-c2cc(C(=O)NC3CCN(Cc4ccccc4)CC3)c3ccccc3n2)cc1` was 10.8% (inactive); that for `Cc1coc2c1c(C)cc1oc(=O)c(CC(=O)NCC(=O)N[C@H](C(=O)O)C(C)C)c(C)c12` was 23.9% (inactive).
For the molecule `Cc1ccsc1C(=O)OCC(=O)c1cc(C)n(CC2CCCO2)c1C` (centres undefined), the inhibition was 72.1% (active).
For the molecule `CC1CCN(Cc2nc3c(c(=O)n(C)c(=O)n3C)n2CCc2ccccc2)CC1`, the inhibition is 0.83% (inactive).
Take `CCOc1ccc(NC(=S)N2CCCCCC2)cc1`: the inhibition is -2.25% (inactive).
Take `COCOc1cc(O)c(C(=O)/C=C/c2ccc(OCOC)c(OCOC)c2)c(OCOC)c1`: the inhibition is 3.02% (inactive).
The value for `Cn1ccsc1=NC(=O)c1cc(S(=O)(=O)N2CCOCC2)ccc1Cl` was -4.66% (inactive).
The value for `O=C(CSc1cccc2cccnc12)N/N=C/c1cccnc1` was 71% (active); that for `CN(CC(=O)Nc1cccc(F)c1)C(=O)C1=COCCO1` was -13.3% (inactive); that for `COc1cc(Cl)c(C)cc1NC(=O)CSc1nnc(CN2CCCC2)o1` was 1.49% (inactive).
Under `N#CC(C#N)=CN=c1ccn(Cc2ccc(Cl)cc2Cl)cc1` stands 57.1% (active).
As to `CN(O)C(=S)c1ccccc1`, the inhibition was 82.7% (active).
As for `Cc1ccc(C(=O)NC(=S)NCCN2CCOCC2)cc1`, the inhibition was -9.17% (inactive).
The value for `CCCCCCCCn1c2c(c(=N)c3c1CCC3)CCCC2` was 89.4% (active); that for `CC(C)c1ccc(/C=C/C(=O)NCCCN2CCOCC2)cc1` was -8.47% (inactive).
The value for `CC(=O)c1ccc(NC(=O)Cn2c(=O)oc3ccccc32)cc1` was 11.6% (inactive); that for `CC(=O)c1cccc(CN2CCC(CO)(Cc3ccccc3)CC2)c1` was 30.4% (inactive).
Under `Cn1c(=O)c2c(nc(NCc3ccccc3)n2CC(N)=O)n(C)c1=O` stands 0.59% (inactive).
Consider `CC(=O)N1CCC(C(=O)Nc2nc(-c3ccccc3)ns2)CC1`, for which the inhibition is -14.5% (inactive).
The value for `Cc1nnc(N/N=C/c2ccccn2)[nH]c1=O` was 62.7% (active); that for `CCc1ccc(CNC(=O)C2CCCN(c3nc4ccccc4o3)C2)cc1` (centres undefined) was 5.09% (inactive); that for `Cc1ccc(OS(=O)(=O)c2ccc(-c3csc(C)n3)s2)c(C)c1` was -1.77% (inactive).
`Cc1ccc(CN(CC(=O)NC2CCCCC2)C(=O)c2csnn2)cc1`: the inhibition is -19.5% (inactive).
Under `CCC(Cc1ccccc1)NC(=O)C1CCCCC1` (centres undefined) stands 63.1% (active); under `COC(=O)C1CC2=C(CC(C)(C)CC2=O)N(c2ccccc2)C1=O` (centres undefined), 4.81% (inactive).
Under `C/C(N)=C(\C#N)C(=O)NCCc1ccccn1` stands -1.25% (inactive); under `CCCCn1nc(C(=O)Nc2cccc(C(=O)NC3CC3)c2)c2ccccc2c1=O`, -0.59% (inactive); under `Cc1ccccc1CS(=O)(=O)CC1(O)CCN(C(=O)c2cccc(C(F)(F)F)c2)CC1`, 0.32% (inactive).
The value for `COc1ccccc1/C=C/CN1CCC(CO)(Cc2ccccc2)CC1` was 65.4% (active); that for `O=C1C=C(c2cc(C(F)(F)F)cc(C(F)(F)F)c2)C[C@@H](c2ccc3c(c2)OCO3)C1` was 6.64% (inactive).
In the case of `COc1ccccc1N1CCN(C(=O)c2cc(=O)c3cc(C)cc(C)c3o2)CC1`, the inhibition is 56.9% (active).
The value for `Clc1cc(-c2ccc(/C=N/n3cnnc3)o2)ccc1Br` was 3.67% (inactive); that for `CCOc1ccc(S(=O)(=O)NCc2ccc3c(c2)OCO3)cc1C` was -7.28% (inactive).
Under `CCCCCN(C(=O)NC(=O)Nc1cccc(C)c1C)S(C)(=O)=O` stands -3.52% (inactive).
Under `COc1ccccc1C(=O)Nc1ccnn1C1CCN(Cc2cnn(C)c2)CC1` stands 8.85% (inactive).
Take `Cc1ccc(S(=O)(=O)N2CCN(C(=O)c3ccc(-n4cncn4)c([N+](=O)[O-])c3)CC2)cc1`: the inhibition is 1.3% (inactive).
Under `O=C(NCCCN1CCCC1=O)C(=O)NCC1OCCN1S(=O)(=O)c1ccc(Br)cc1` (centres undefined) stands 9.53% (inactive); under `S=C(Cc1ccc(Cl)cc1)N1CCOCC1`, 2.66% (inactive); under `CCCc1nc(N)nc2c1C(=O)CC(C)(C)C2`, 77.6% (active).
The value for `O=C(CSCc1ccccc1)N1CCc2ccccc21` was -87.8% (inactive); that for `CCc1ccc[n+](-c2nc([O-])sc2C=O)c1` was 6.64% (inactive).
